KDM5B inh = blocks human KDM5B histone demethylase activity; Q9UGL1; 220,000 tested, 2.6% active; AID 1347165; KDM5B demethylase, FDH-coupled NADH fluorescence (FDH is formaldehyde dehydrogenase); Potency, µM (titrated, usually from 57.7 µM), hits mostly inhibitors; active means well fitted inhibition curve with a large enough effect; further: 0% is about no effect; nearly all actives have a fitted effect of over 70% in size
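Here, H3K4me3 peptide (12.5 µM in substrate mix) is demethylated by KDM5BΔAP, 200 nM final, after 10 min compound exposure. Formaldehyde product is coupled through FDH (0.25 U/mL in mix) to NADH fluorescence; 30-min ΔRFU feeds dose-response curves.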
Starred values were filed as active, the others as inactive; i = inactive. This is one part of a sample in which hits are shown more often than they occur. Potency means the concentration at half of the fitted maximal effect.

SMILES	KDM5B inh
Oc1ccc(-c2nc(C3CC3)nc3c2CCN(Cc2ccc(C(F)(F)F)cc2)CC3)cc1	i
COc1ccc(-c2cc(N3CCC(NC(=O)c4ccccc4Cl)CC3)n[nH]2)cc1	i
CCn1c(CO)nnc1C1CC(NC(=O)c2cnc3sccn3c2=O)C1 (centres undefined)	28µM*
O=C(NCc1ccncc1)c1cc(-c2ccncc2)nc2ccccc12	i
Cc1ccc(C(=O)N2CCC3(CC2)N=C(c2cccc(Br)c2)NO3)cc1	32µM*
COc1cc2c(cc1OC)C(CNC(=O)C1CC1)N(C(=O)NC(C)C)CC2 (centres undefined)	i
CCc1cccc(NS(=O)(=O)c2ccc3c(c2)-c2oncc2CO3)c1	i
CC(C)CNC(=O)c1ccccc1N	i
O=C(Nc1cccc(C(F)(F)F)c1)C1CCCN1c1ncnc2ccccc12 (centres undefined)	i
CCCn1c(SCc2csc(-c3ccccc3)n2)nnc1C1CC1	i
Cc1cc(C(=O)OC(C)C(=O)Nc2ccc(Cl)cc2Cl)c(C)o1 (centres undefined)	i
CCNC(=O)C1CCCN(S(=O)(=O)c2ccccc2)CCC(=O)NCC1 (centres undefined)	i
COc1cccc(CCC(=O)N[C@@H]2COCC[C@@H]2Oc2cccc(F)c2)c1	i
CC(Cn1cccn1)Nc1ccc(-c2nc(-c3ccccc3F)no2)cn1 (centres undefined)	28µM*
O=C(O)CCn1ncc2cc(OC3CCN(C(=O)COc4ccccc4)CC3)ccc21	i
O=C(CSc1nnnn1C1CCCCC1)N(Cc1cccs1)c1ccc2c(c1)OCCO2	i
CC(NC(=O)C1CCN(c2ccc(C#N)cn2)CC1)c1ccc(Cl)cc1Cl (centres undefined)	i
N#Cc1ccc(CN2CCC3(COc4ccccc4C(=O)N3)C2)cc1 (centres undefined)	40µM*
COCCNC(=O)C(NC(=O)c1ccccc1)C1CCN(C(=O)C2CC2)CC1 (centres undefined)	18µM*
O=C(COc1ccc(F)cc1)N1CCC(c2nc3ccccc3o2)CC1	i
CC1CCCC(NC(=O)/C=C/c2ccc3c(c2)CCO3)C1C (centres undefined)	i
O=C(COc1cccnc1[N+](=O)[O-])c1c[nH]c2ccccc12	i
CCC(=O)N1Cc2ccccc2CC2(CCCN(CC3CCNC3)C2)C1 (centres undefined)	i
COc1ccccc1-n1cc(-c2nc(C3CCOC3)no2)cn1 (centres undefined)	28µM*
Cc1nn2c(c1-c1ccccc1[S+](C)(=O)[O-])N(CCC(C)C)CCC2	22µM*
SMILES	KDM5B inh
Cc1ccc(NC(=O)Nc2c(NC3CCCC3)c3ccccc3oc2=O)cc1F	i
NC(=O)c1cc[nH]c1C1CCCN(S(=O)(=O)c2ccc3c(c2)CCC3)C1 (centres undefined)	i
CCCNC(=O)CSc1cc(C)c2cc(C)cc(C)c2n1	i
O=C(c1ccc2ccccc2n1)N1CCN(C(=O)c2nnn3c2COC(c2ccccc2)C3)CC1 (centres undefined)	i
Cc1occc1-c1nnc(SCc2cc(Cl)c3c(c2)OCCO3)n1C	i
COCc1ccc(C(=O)N[C@@H]2COCC[C@@H]2OCc2c(C)noc2C)o1	i
Cc1cc(-c2cc3c(cn2)CN(Cc2cccs2)CCN3)ccn1	i
O=C(NCc1cccc(Cl)c1)c1ccc2nc(N3CCCCC3)sc2c1	i
COc1ccc(CNC(=O)c2c(C)noc2-c2cccc(F)c2)cc1	i
Cc1c(-c2ccccc2)oc2c(C(=O)NCc3ccccc3CN(C)C)cccc2c1=O	i
CCOc1ccc(CNC(=O)C2CCN(c3nn4c(=O)cc(C)nc4s3)CC2)cc1	i
C#CCOc1ccccc1CN1CCN(c2ncc(F)cn2)CC1	28µM*
COc1cccc(-c2nc3cnccn3c2NCCC(=O)Nc2cccc(Cl)c2)c1	28µM*
CCn1c(SCC(=O)Nc2cccc(Br)c2)nc2c(-c3ccccc3)c[nH]c2c1=O	i
CCOc1ccc(/C=C/C(=O)c2cc3ccccc3oc2=O)cc1OC	i
O=C(Cn1c(=O)c2c(ncn2C2CCCC2)n(Cc2ccccc2)c1=O)NCc1ccc(F)cc1	i
CCCc1noc(-c2cccn3c(CNC(=O)Cc4cccc(OC)c4)nnc23)n1	i
COCCN1CC2(CCCN(c3cc(C)c4ccccc4n3)C2)CCC1=O (centres undefined)	28µM*
CN1CCC(NC2(Cc3cc(-c4ccccn4)on3)COC2)CC1	i
O=C(CNc1ccc(S(=O)(=O)N2CCCC2)cc1)N1CCN(C(=O)c2cccs2)CC1	i
O=C(O)c1cc2ccccc2s1	i
Fc1ccccc1CSCCNC(=S)Nc1ccccc1	i
O=C(CCC1CCN(C(=O)c2ccccc2)CC1)N1CCC(Cc2ccccc2)CC1	i
CC(=O)N1CCc2nc3sc(C(=O)Nc4cccc(F)c4)c(N)c3c(C(F)(F)F)c2C1	i
Cc1ccc(C(=O)N2CCC3(CC2)N=C(c2ccc(C)cc2)NO3)cc1	i
Cc1ccc(-c2nnc([C@H]3CCN(Cc4ncc[nH]4)C3)o2)cc1	35µM*
COc1cccc(C(=O)N2CCCC(c3[nH]ccc3C(N)=O)C2)c1OC (centres undefined)	i
Cc1nc2ccccc2nc1SC(C)C(=O)N1CCOCC1 (centres undefined)	i
Cc1cccc2sc(N3CCN(C(=O)c4ccco4)CC3)nc12	i

High-throughput results: PubChem BioAssay, National Center for Advancing Translational Sciences (NCATS)
